Screens: PubChem BioAssay, several laboratories
SENP8 block-1: SENP8 (human) protease inhibition. 360,000 compounds, 0.64% hits. recombinant SENP8, Nedd8 substrate fluorescence. inhibition, % at 20 µM. Q96LD8; in the data active means inhibition mostly above about 40%, no sharp cut-off; inactive means mostly below about 27%
Target sequence (Q96LD8 whole entry, looked up): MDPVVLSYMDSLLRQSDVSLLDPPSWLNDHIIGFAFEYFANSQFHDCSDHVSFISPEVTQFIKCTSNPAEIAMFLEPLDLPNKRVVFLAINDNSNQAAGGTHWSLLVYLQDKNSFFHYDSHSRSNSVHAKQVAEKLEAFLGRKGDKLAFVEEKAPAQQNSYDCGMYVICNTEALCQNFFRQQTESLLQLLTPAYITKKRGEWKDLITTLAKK
SENP6 inh: blocks the human protease SENP6 | Recombinant SENP6 catalytic domain, aminoluciferin luminescence | inhibition, % at 10 µM | 330,000 compounds, 1.8% hits | AID 2599;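 active means inhibition above about 50% at the single tested dose, limit read from the data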;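 further: plate controls were DMSO wells with enzyme for no effect and DMSO wells lacking enzyme for full effect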
AHR act: human AHR activation; P35869; AHR-responsive luciferase reporter cells, luminescence; activation, % at 5 µM; 320,000 compounds, 2.5% hits; AID 2796; in the data active means activation above about 47%;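 further: 0% = vehicle wells and 100% = reference agonist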
SENP7 block: inhibitors of human SENP7 protease. Q9BQF6. recombinant SENP7, Z-RLRGG-aminoluciferin luminescence, 40 min. inhibition, % at 5 µM. 330,000 compounds, 1.5% hits. AID 434973;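 active means inhibition above about 50% at the single test dose, limit read from the data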;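 further: plate controls were DMSO with enzyme for no effect and no enzyme buffer wells for full effect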
Target sequence (Q9BQF6 706-1050 limits assumed): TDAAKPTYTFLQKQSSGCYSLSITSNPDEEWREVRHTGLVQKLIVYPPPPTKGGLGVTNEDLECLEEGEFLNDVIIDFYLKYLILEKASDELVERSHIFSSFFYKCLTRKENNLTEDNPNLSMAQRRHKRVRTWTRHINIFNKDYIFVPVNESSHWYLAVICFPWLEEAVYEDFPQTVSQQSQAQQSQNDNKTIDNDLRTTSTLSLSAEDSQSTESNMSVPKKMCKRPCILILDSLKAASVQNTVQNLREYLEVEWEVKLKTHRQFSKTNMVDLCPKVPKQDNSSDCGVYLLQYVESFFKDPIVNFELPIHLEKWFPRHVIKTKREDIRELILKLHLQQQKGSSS
EBI2 block: antagonists of human EBI2 receptor; 360,000 compounds, 0.81% hits; AID 651636; EBI2 beta-arrestin recruitment, luminescence, 7a,25-OHC stimulated; inhibition, % at 5 µM; P32249; in the data active means inhibition above about 38%;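 further: enzyme fragment complementation signal reports receptor beta-arrestin coupling in cells; 0% = agonist plus DMSO wells and 100% = wells without agonist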
SENP8 block-2: inhibitors of human SENP8 protease | Q96LD8 | purified SENP8, Z-RLRGG-aminoluciferin cleavage, luminescence | inhibition, % at 10 µM | 330,000 compounds, 1.2% hits | AID 2540; in the data active means inhibition above about 50%
SENP8 conf: confirmation of human SENP8 protease inhibitors. Recombinant SENP8, Z-RLRGG-aminoluciferin luminescence, 60 min. 6,200 compounds, 40% hits. AID 488912. inhibition, % at 12.5 µM. shares compounds with SENP7 block;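 active means mean inhibition across replicates above about 50%, limit read from the data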
SENP6 conf: human SENP6 inhibition, confirmed; shares compounds with SENP7 block; recombinant SENP6, Z-RLRGG-aminoluciferin luminescence; inhibition, % at 12.5 µM; 6,200 compounds, 58% hits
SENP7 conf: human SENP7 inhibition, confirmed; inhibition, % at 12.5 µM; shares compounds with SENP7 block; recombinant SENP7, Z-RLRGG-aminoluciferin luminescence, 40 min; 6,200 compounds, 69% hits
Casp3 select: inhibits human caspase-3 in SENP selectivity test; shares compounds with SENP7 block; purified caspase-3, Z-DEVD-aminoluciferin luminescence, 60 min; 6,200 compounds, 60% hits; inhibition, % at 12.5 µM;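 active means mean inhibition above about 50%, limit read from the data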;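 further: plate controls were enzyme with DMSO for no effect and wells without caspase-3 for full effect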
SENP luc ctr: luminescence interference (SENP counter-screen); Pre-incubated SENP8/Z-RLRGG-aminoluciferin, luciferase luminescence interference; shares compounds with SENP7 block; 6,200 compounds, 39% hits; AID 488919; inhibition, % at 12.5 µM;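 active means mean inhibition above about 50% when retested at one dose, limit read from the data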;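 further: plate controls were DMSO wells with completed reaction for no effect and substrate without enzyme for full effect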
Active calls of the source: *; nt = no result shown. An excerpt weighted towards active compounds, which were near 5% of everything screened.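 How the source made its calls, unless noted: active means mean inhibition above about 50% in the one-dose retest (limit read from the data); inactive means the rest.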

SMILES	SENP8 block-1	SENP6 inh	AHR act	SENP7 block	EBI2 block	SENP8 block-2	SENP8 conf	SENP6 conf	SENP7 conf	Casp3 select	SENP luc ctr
C/C(=C\C(=S)Nc1ccccc1)Nc1ccccc1	-21	-9	13	2	-1	-7	nt	nt	nt	nt	nt
CCCCN1C=CC(=C2C(=O)c3ccccc3C2=O)C=C1	12	92*	-14	78*	-8	89*	-2	92*	100*	95*	41
COc1ccc(C)cc1Nc1nc(N)c2ccccc2n1	-47	10	-7	2	-5	0	nt	nt	nt	nt	nt
CCCOc1ccc(C(=O)NNC(=O)c2cccc(S(=O)(=O)N3CCN(C(C)=O)CC3)c2)cc1OC	3	5	0	-1	0	-2	nt	nt	nt	nt	nt
CCN=C1NN=C(c2ccc(C)cc2)CS1	14	-16	7	2	4	-7	nt	nt	nt	nt	nt
N/C(=N\OC(=O)c1ccc2c(c1)OCO2)c1cccnc1	14	74*	67*	80*	-9	51*	58*	57*	87*	88*	69*
O=C(Nc1ccc(OC(=O)c2ccco2)cc1)c1ccco1	14	83*	1	86*	-16	29	67*	62*	90*	53*	80*
COc1ccc2nc(NC(=O)CSc3ccccc3)sc2c1	10	7	11	2	15	-9	nt	nt	nt	nt	nt
CCOC(=O)[C@@H]1CSCCS(=O)(=O)N1	-1	nt	nt	nt	1	nt	nt	nt	nt	nt	nt
Cc1ccccc1-c1nc2sc(C)c(C)c2c(=O)o1	21	77*	6	83*	8	61*	38	39	35	48	13
CCc1nnc(NC(=O)c2cccc(OC)c2)s1	32	-18	6	12	-5	-9	nt	nt	nt	nt	nt
O=C1NC(=Nc2ccc(F)cc2)CS1	-17	6	5	-1	-5	-7	nt	nt	nt	nt	nt
Cc1ccc(-c2nnc(-c3cccs3)o2)cc1	-339	24	-1	81*	7	68*	72*	87*	99*	86*	43
COc1ccccc1N(/N=C1\Sc2ccccc2C1=O)C(C)=O	31	92*	39	29	7	79*	8	83*	66*	23	15
O=C(NCCc1ccccc1)c1ccc(NC(=O)C2CCC2)cc1	4	nt	nt	nt	-3	nt	nt	nt	nt	nt	nt
COc1ccc(-c2noc(-c3ccc4c(c3)OCO4)n2)cc1	-24	-50	2	73*	-1	6	38	33	47	61*	22
CC(=O)/C=C(\C)Nc1ccc(-c2cnc(-c3ccccc3)o2)cc1	-492	76*	13	72*	8	78*	29	28	48	22	45
CCOc1ccc(NC(=S)N(CCc2c(C)[nH]c3ccc(C)cc23)Cc2cccnc2)cc1	9	-6	36	-4	24	-7	nt	nt	nt	nt	nt
COc1ccc(-c2cc3nc(CCl)[nH]c(=O)c3s2)cc1	-336	94*	12	59*	-9	83*	66*	91*	70*	82*	32
COc1cc(/C=N/c2oc(C)c(C)c2C#N)cc(Br)c1O	19	22	1	-10	13	-7	nt	nt	nt	nt	nt
C#CCNC(=O)C1=C[C@H](c2cn(C(C)=O)c3ccccc23)C[C@H](OCc2ccc(CO)cc2)O1	-48	-7	41	5	-12	-9	nt	nt	nt	nt	nt
O=c1[nH]c(N/N=C\c2ccc3c(c2)OCO3)nc2ccccc12	-387	56*	57*	48	11	15	28	44	41	60*	4
COc1ccc(C(=O)CNc2ccccc2Br)cc1	21	58*	7	9	11	47	19	64*	61*	36	6
Cc1ccnc(NC(=O)c2cc3cc(F)ccc3s2)c1	-66	87*	13	73*	11	73*	79*	78*	95*	73*	60*
COc1ccc(C2CCc3cc4c(cc3C2=NO)OCO4)cc1OC (configuration not stated)	3	nt	nt	nt	-4	nt	nt	nt	nt	nt	nt
SMILES	SENP8 block-1	SENP6 inh	AHR act	SENP7 block	EBI2 block	SENP8 block-2	SENP8 conf	SENP6 conf	SENP7 conf	Casp3 select	SENP luc ctr
COc1cccc(NC(=O)c2ccc3nsnc3c2)c1	-13	63*	20	60*	2	43	58*	56*	85*	80*	71*
CN(c1ccccc1)c1ccc(/C=N/N2CCOCC2)cc1	-21	52*	2	31	-7	34	44	43	79*	49	31
Cc1ccc(O)c(/C=N/NC(=O)c2[nH]ncc2Br)c1	11	77*	25	93*	-6	89*	25	21	39	38	42
O=C(COC(=O)c1nn(CCO)c(=O)c2ccccc12)Nc1ccc(Cl)c(Cl)c1	12	0	11	9	-3	5	nt	nt	nt	nt	nt
CC(=O)Nc1ccc(S(=O)(=O)/N=C2\C(=O)c3ccccc3C([O-])=C2n2cc[n+](-c3ccccn3)c2)cc1	56*	77*	25	36	-13	53*	70*	88*	61*	54*	4
CC(C)(C)NC(=O)COc1ccc(CNc2ncn[nH]2)cc1	11	0	1	-8	-1	4	nt	nt	nt	nt	nt
COc1cc(C(=O)Nc2nc3ccccc3[nH]2)ccc1OC(F)F	-24	39	1	25	-7	4	nt	nt	nt	nt	nt
Cc1cc(C)c2oc(C(=O)N3CCN(C)CC3)cc(=O)c2c1	-4	9	1	1	-1	0	nt	nt	nt	nt	nt
Cc1ccc(C(=O)OC(C)CN2CCN(C)CC2)cc1 (configuration not stated)	22	-14	-2	-9	-10	-13	nt	nt	nt	nt	nt
COc1cccc(OCc2nc3ccccc3[nH]2)c1	25	67*	22	74*	-5	65*	73*	72*	93*	86*	75*
COc1cc(Cl)c(C)cc1NC(=O)CSc1cc(Cl)ccc1Cl	-4	4	24	-6	10	-3	nt	nt	nt	nt	nt
